Shown are actives, neighbours in structure and some others; about 4.2% of the full set was active somewhere.
BJeLR lethal = BJeLR cell viability loss; BJeLR (HRASV12) viability, CellTiter-Glo ATP luminescence, 48 h; AID 1554; inhibition, % (concentration not given with the values); 300,000 tested, 0.17% active; in the data active means inhibition above about 50%
RecA intein inh = Mtb RecA intein splicing inhibition; cell-free RecA intein splicing, fluorescence; 290,000 tested, 0.75% active; inhibition, % (test concentration not listed); in the data active means inhibition above about 30%;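 further: 0% = vehicle wells and 100% = reference inhibitor control wells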
Target sequence (P9WHJ3 whole entry, looked up): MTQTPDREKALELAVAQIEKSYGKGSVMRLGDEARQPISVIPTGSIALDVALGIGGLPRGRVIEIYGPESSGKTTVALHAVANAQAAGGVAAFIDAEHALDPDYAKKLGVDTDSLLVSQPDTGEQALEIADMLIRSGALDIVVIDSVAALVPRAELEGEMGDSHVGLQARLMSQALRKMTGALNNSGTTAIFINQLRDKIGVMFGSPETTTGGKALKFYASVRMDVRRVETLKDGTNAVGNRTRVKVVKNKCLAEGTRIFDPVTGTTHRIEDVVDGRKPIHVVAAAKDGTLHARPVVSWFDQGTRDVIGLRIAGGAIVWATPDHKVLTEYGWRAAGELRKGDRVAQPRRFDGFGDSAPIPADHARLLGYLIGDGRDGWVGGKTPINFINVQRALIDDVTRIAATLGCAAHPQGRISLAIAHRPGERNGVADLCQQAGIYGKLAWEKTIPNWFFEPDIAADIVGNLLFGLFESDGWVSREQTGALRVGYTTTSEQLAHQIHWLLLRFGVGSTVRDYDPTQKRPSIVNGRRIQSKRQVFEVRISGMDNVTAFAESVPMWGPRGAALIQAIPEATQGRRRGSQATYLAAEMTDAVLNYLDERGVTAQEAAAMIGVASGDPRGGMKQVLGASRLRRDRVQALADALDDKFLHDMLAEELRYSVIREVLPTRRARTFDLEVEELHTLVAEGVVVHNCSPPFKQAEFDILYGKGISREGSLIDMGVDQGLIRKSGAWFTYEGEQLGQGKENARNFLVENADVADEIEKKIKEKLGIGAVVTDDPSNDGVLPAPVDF
PrPC TRFRET = inhibitors of human cell surface prion protein PrPC | AID 720596 | inhibition, % at 13.8 µM | P04156 | TR-FRET read-out | 370,000 tested, 0.43% active; in the data active means inhibition above about 24%; further: 0% = median of the test wells and 100% = reference compound wells
GDH-TPI counter-1 = counter-screen for M. tuberculosis FBA inhibitors: GDH-TPI coupled enzymes. GDH-TPI coupled enzyme counterscreen, NADH absorbance. inhibition, % at 4.8 µM. 360,000 tested, 1.2% active; in the data active means inhibition above about 30%;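 further: 0% = DMSO wells and 100% = wells lacking the enzyme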
FBA Mtb inh = inhibits M. tuberculosis FBA enzyme; inhibition, % at 1 µM; P9WQA3; 360,000 tested, 2.3% active; purified M. tuberculosis FBA, fluorescence read-out; AID 588726;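 further: 0% = vehicle and 100% = reference inhibitor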
Mtb FBA confirm = Mtb FBA inhibition, confirmed; shares compounds with FBA Mtb inh; purified M. tuberculosis FBA, fluorescence read-out; 5,600 tested, 78% active; inhibition, % at 1 µM;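 further: 0% = vehicle wells and 100% = reference inhibitor wells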
GDH-TPI counter-2 = counter-screen for M. tuberculosis FBA inhibitors: GDH-TPI coupled enzyme inhibition; shares compounds with FBA Mtb inh; GDH-TPI coupled enzyme counterscreen, fluorescence; inhibition, % at 1 µM; 5,600 tested, 81% active; AID 652141; in the data active means inhibition above about 10%
PrPC TRFRET cf = confirmation of inhibitors of cell surface human prion protein; shares compounds with PrPC TRFRET; cell surface PrPC level, TR-FRET; inhibition, % at 13.8 µM; 1,500 tested, 65% active; AID 743200; in the data active means inhibition above about 25%
LD9 cytotox = kills or reduces viability of LD9 cells in PrPc counter-screen. shares compounds with PrPC TRFRET. LD9 cells cytotoxicity, luminescence viability. inhibition, % at 13.8 µM. 1,500 tested, 29% active. AID 743201; in the data active means inhibition above about 9.5%
An asterisk follows results filed as active; i = inactive; · = no result shown; + = active, no number. Unless noted, no stated cut-off is given here; in the data, active means inhibition above about 27%; inactive means the rest.

SMILES	BJeLR lethal	RecA intein inh	PrPC TRFRET	GDH-TPI counter-1	FBA Mtb inh	Mtb FBA confirm	GDH-TPI counter-2	PrPC TRFRET cf	LD9 cytotox
COC(=O)c1[nH]c2ccc(C)cc2c1NC(=O)NC1CCCCC1	5.3	-16.1	3.2	7.5	11.9	·	·	·	·
COCCCNC(=O)C[C@H]1C(=O)N(Cc2ccc(OC)cc2)C2=CCCCC[C@@]21C(=O)OC	·	·	0.8	·	·	·	·	·	·
Cc1ccc(C)c(SCC(=O)Nc2cccc(S(=O)(=O)NC3=NCCCCC3)c2)c1	2.2	2.8	2.3	8.1	4.1	·	·	·	·
Cc1cc(C)c(S(=O)(=O)NCc2ccc3c(c2)cc(C)n3C)c(C)c1	-6.2	3.8	39.1*	1.4	-0.8	·	·	43.4*	-2.0
Cc1ccccc1NC(=O)OCCCN1C(=O)CCC12CCC(C)CC2 (stereo unspecified)	·	·	-1.3	·	·	·	·	·	·
CCCCCN1CCCCC(NC(=O)C(C)(C)C)C1=O (stereo unspecified)	·	·	-1.7	·	·	·	·	·	·
COc1cccc2sc(Nc3nnc(-c4ccc(F)cc4)o3)nc12	4.5	-11.8	26.5*	40.4*	49.2*	+	+	33.5*	-3.5
COc1ccc(OC)c(C2NC(=O)N(C)C(C)=C2C(=O)OCc2ccccc2)c1 (stereo unspecified)	-5.7	6.1	68.4*	8.6	0.2	·	·	79.2*	-4.4
Cc1c(Br)c(=O)oc2cc(OCC(=O)N3C[C@H]4C[C@@H](C3)c3cccc(=O)n3C4)ccc12	-1.6	·	37.8*	21.6	39.6*	54.3*	64.5*	54.6*	-3.1
Cc1c(C(=O)O)oc2c3c(ccc12)OCCO3	1.5	3.2	26.2*	8.6	59.8*	98.7*	87.0*	30.7*	1.0
O=C(Nc1cc(S(=O)(=O)N2CCCCC2)ccc1Cl)c1ccccc1NS(=O)(=O)c1ccc(F)cc1	50.7*	1.6	25.2*	8.3	32.9*	-7.1	-6.0	33.0*	24.7*
O=C(Nc1cccc(C(=O)O)c1)/C(=C/c1ccc2c(c1)OCO2)NC(=O)c1cccc(Br)c1	5.3	3.2	1.7	20.2	6.9	·	·	·	·
COC(=O)C1CCN(C(=O)c2cc(-c3ccc(Cl)s3)nc3ccccc23)CC1	·	·	35.7*	15.3	67.8*	146.8*	139.4*	33.3*	27.3*
O=C(OCc1cn(Cc2cc(F)cc(F)c2)nn1)N1CCOCC1	·	·	-0.4	·	·	·	·	·	·
O=C(Nc1ccc(Br)cc1)OCCCN1CCC2(CCCCC2)C1=O	·	·	7.9	·	·	·	·	·	·
CCc1ccc(-c2nc3ccc(Br)cc3c(C(=O)O)c2C)s1	1.5	-0.9	47.8*	17.9	38.2*	60.5*	44.9*	83.7*	-3.2
O=C(O)CCN1C(=O)C2C3C=CC(C3)C2C1=O (stereo unspecified)	-11.3	-0.8	-5.5	6.2	3.6	·	·	·	·
Cc1onc(-c2ccccc2Cl)c1C(=O)Nc1nnc(-c2ccc(Br)cc2)s1	3.4	5.4	26.3*	36.5*	92.0*	118.6*	99.0*	40.6*	-4.7
CCOc1ccc(-n2c(SC/C=C/c3ccccc3)nnc2-c2ccco2)cc1	·	·	7.2	·	·	·	·	·	·
CC1=C2NC(N)=[N+](CC3CC3)C(Cc3ccccc3)[C@@H]2n2c(=O)n(-c3ccccc3)c(=O)n2C1 (stereo partly specified)	·	·	-4.1	·	·	·	·	·	·
CCCOc1ccc(-c2cc(C(C)=O)c3n(c2=O)CCC3)cc1	·	·	5.0	·	·	·	·	·	·
N#C/C(=C(/O)COC(=O)CSc1ccc(Cl)cc1)c1nc2ccccc2[nH]1	2.7	3.1	26.9*	13.6	7.4	·	·	35.7*	62.6*
COc1c(F)cc2[nH]c3c(c2c1F)CCNC3=O	-2.2	0.2	30.2*	-0.9	38.4*	+	176.4*	6.2	-4.8
C=CCn1c(=O)[nH]c2cc(C(=O)N3CCN(c4cccc(Cl)c4)CC3)ccc2c1=O	-0.8	-0.9	-0.4	2.2	0.5	·	·	·	·
CC(C)NC(=O)N(C)C[C@H]1Oc2ccc(NC(=O)CCC(F)(F)F)cc2C(=O)N([C@H](C)CO)C[C@@H]1C	·	·	-1.5	10.0	4.0	·	·	·	·
SMILES	BJeLR lethal	RecA intein inh	PrPC TRFRET	GDH-TPI counter-1	FBA Mtb inh	Mtb FBA confirm	GDH-TPI counter-2	PrPC TRFRET cf	LD9 cytotox
O=C(COc1ccc2c(-c3ccccc3)cc(=O)oc2c1)NC(Cc1c[nH]c2ccccc12)C(=O)O (stereo unspecified)	·	·	-5.5	10.3	0.3	·	·	·	·
CC(=O)c1sc(NC(=O)Cc2c(F)cccc2Cl)nc1C	-5.2	-3.9	40.9*	5.9	2.2	·	·	43.5*	-8.9
Fc1ccc2[nH]c3c(N4CCc5ccccc5C4)ncnc3c2c1	7.1	·	26.3*	4.6	9.8	·	·	35.5*	20.4*
c1ccc(CCNc2ccnc3cc4ccccc4cc23)cc1	22.0	i	80.4*	3.5	47.0*	-1.2	-1.0	23.3	80.2*
Cc1cc(C)c2c(N)c(C(=O)Nc3ccccc3F)sc2n1	-11.0	-37.3	-7.1	10.8	25.6	·	·	·	·
N#Cc1c(SCC(=O)Nc2nncs2)sc2c(O)cc(=O)[nH]c12	0.2	·	26.8*	7.7	-4.0	·	·	1.1	-3.6
CNC(=O)C(C#N)(Cc1cc(C(C)=O)ccc1OC)Cc1cc(C(C)=O)ccc1OC	0.9	-0.9	-6.8	3.9	36.8*	1.4	-4.5	·	·
Cn1c(CNC(=O)C2CCCCC2)cc2cc(Cl)ccc21	4.0	-0.5	30.8*	8.6	2.2	·	·	35.0*	-5.3
NC(=O)COc1c(-c2ccco2)oc2ccccc2c1=O	19.4	-1.0	-17.7	25.6	21.5	·	·	·	·
COc1ccc(/C=N/NC(=O)c2cc3c(ccc4ccccc43)o2)cc1OC	·	-4.9	-1.3	25.8	6.7	·	·	·	·
CCOC(=O)C1CCCN(C(=O)c2ccc3nc(-c4ccc(OC)c(OC)c4)c(-c4ccc(OC)c(OC)c4)nc3c2)C1 (stereo unspecified)	-10.0	-7.4	-12.7	5.1	-1.9	·	·	·	·
COc1ccc(-c2c(-c3ccsc3)oc3ccc(N4CCOCC4)cc23)cn1	8.7	7.8	4.7	1.4	26.7	·	·	·	·
CC(C)CCNC(=O)C(c1ccc(O)cc1)N(Cc1cccs1)C(=O)C1COc2ccccc2O1 (stereo unspecified)	-1.5	13.0	24.8*	-3.0	2.3	·	·	9.6	3.1
CC(C)C(NC(=O)[C@H](Cc1ccccc1)NC(=O)OCc1ccccc1)P(=O)(O)OC(Cc1ccccc1)C(=O)O (stereo partly specified)	·	·	5.2	·	·	·	·	·	·
O=C(CN1CCCCC1)Nc1c2c(nc3ccccc13)N(c1ccccc1)CC2	1.0	-4.1	44.0*	3.0	79.6*	151.7*	125.0*	102.2*	11.6*
COc1ccc(COc2cc(-c3cccc(OC)c3)nc3ccc(NC(=O)c4ccc(C)cc4)cc23)cc1	-0.8	0.6	-10.0	20.3	16.5	·	·	·	·
NS(=O)(=O)c1ccc(NC(=O)COC(=O)CCCN2C(=O)c3cccc4cccc(c34)C2=O)cc1	·	·	-18.5	21.1	17.4	·	·	·	·
Nc1[nH]c(C(=O)c2ccccc2)c(-c2cccc3ccccc23)c1C(=O)NCc1ccc(F)c(F)c1	·	·	-6.3	·	·	·	·	·	·
CCN1Cc2nnn(Cc3ccc(C)cc3)c2-c2ccccc2S1(=O)=O	·	·	-4.6	·	·	·	·	·	·
Brc1c(CSc2nc3ccccc3o2)nc2ncccn12	9.9	-1.8	49.0*	12.3	62.6*	63.4*	42.9*	47.4*	-6.3

Screens deposited in PubChem BioAssay by several laboratories.
